Sm TGR block: qHTS Assay for the Inhibitors of Schistosoma Mansoni Peroxiredoxins. Schistosoma mansoni thioredoxin glutathione reductase (TGR), Q962Y6. purified TGR, DTNB reduction, TNB absorbance 405 nm. AID 485364, 2010. actives 3% (n = 360,000). Potency, µM (series often up to 114 µM), for inactives: top-dose activity change, negative = inhibition, actives largely listed as inhibitors; further: potency means the concentration at half of the fitted maximal effect; on the % scale 0 is the no-effect control and ±100 the full control effect; nearly all actives have a fitted effect of over 60% in size
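First, TGR (20 nM dispensed) and NADPH were mixed with compound. Second, a 15 min room-temperature incubation followed. Third, further NADPH and then DTNB were added to start the reaction. Finally, TNB absorbance was monitored kinetically.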
Shiga toxin inh: A qHTS for Small Molecule Inhibitors of Shiga Toxin | Vero cells, Shiga toxin protein synthesis inhibition reporter | inhibition, % at 38.7 µM | actives 9.2% (n = 290,000) | AID 2315, 2010; in the data active means inhibition mostly above about 28%, no sharp cut-off; inactive means mostly below about 43%; further: 0% is about no effect
Giardia FBPA inh: qHTS Assay for Inhibitors of Fructose-1,6-bisphosphate Aldolase from Giardia Lamblia. A8B2U2. Potency, µM (highest dose often 59.6 µM), inactives show at the top dose activity, negative = inhibition, usual class: inhibitors. actives 0.71% (n = 290,000). purified Giardia FBPA; further: potency means the concentration at half of the fitted maximal effect; on the % scale 0 is the no-effect control and ±100 the full control effect; nearly all actives have a fitted effect of over 55% in size
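40 nM FBPA preincubated 10 min at RT with compound (up to 57.5 uM final), then substrate plus GAPDH/TPI/NAD/arsenate coupling and diaphorase/resazurin added. Fluorescence read after 20 min at RT, 525/598 nm.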
TbPYK inhibitor: qHTS of Trypanosoma Brucei Inhibitors; TbPYK enzyme, Kinase-Glo Plus ATP luminescence, 45 min; AID 624173, 2012; pyruvate kinase (Trypanosoma brucei), Q57TT1; actives 0.12% (n = 410,000); Potency, µM (doses to about 76.8 µM), for inactives: top-dose activity, negative = inhibition, actives largely listed as inhibitors; further: potency means the concentration at half of the fitted maximal effect; on the % scale 0 is the no-effect control and ±100 the full control effect; nearly all actives have a fitted effect of over 50% in size
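Screened from lowest to highest concentration, compounds were pinned into TbPYK/substrate mixtures, and ADP (130 uM final) was added. Plates sat at room temperature for 45 min prior to Kinase-Glo Plus detection by luminescence.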
LmPK inh: qHTS Assay for Inhibitors of Leishmania Mexicana Pyruvate Kinase (LmPK); Q27686; purified LmPK, Kinase-Glo ATP luminescence, 1 h; Potency, µM (top dose mostly 57.5 µM), without a hit: at the highest dose activity change, negative = inhibition, actives largely listed as inhibitors; actives 0.37% (n = 290,000); AID 1721, 2009; further: potency means the concentration at half of the fitted maximal effect; on the % scale 0 is the no-effect control and ±100 the full control effect
Target sequence (Q27686 whole entry, looked up): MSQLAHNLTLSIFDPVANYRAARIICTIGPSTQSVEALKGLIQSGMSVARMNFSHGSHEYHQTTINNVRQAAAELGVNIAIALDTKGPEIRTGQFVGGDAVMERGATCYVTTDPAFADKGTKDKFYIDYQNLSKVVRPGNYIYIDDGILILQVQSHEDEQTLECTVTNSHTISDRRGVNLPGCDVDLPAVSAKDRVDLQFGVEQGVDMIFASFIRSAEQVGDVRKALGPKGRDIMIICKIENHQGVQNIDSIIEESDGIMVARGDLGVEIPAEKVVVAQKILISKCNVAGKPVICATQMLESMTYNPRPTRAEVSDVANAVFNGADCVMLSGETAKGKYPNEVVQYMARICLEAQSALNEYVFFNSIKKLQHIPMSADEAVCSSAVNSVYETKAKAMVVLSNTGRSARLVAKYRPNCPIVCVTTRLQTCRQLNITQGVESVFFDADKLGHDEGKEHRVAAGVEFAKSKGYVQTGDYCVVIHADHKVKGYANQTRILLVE
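Purified LmPK (0.1 nM) with 0.5 mM PEP and 0.1 mM ADP in imidazole buffer pH 7.2 with MgCl2/KCl, 1 h at room temperature. ATP formed was read by luciferase luminescence and normalized to no-enzyme and uninhibited controls.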
Cycloheximide cs: Cycloheximide Counterscreen for Small Molecule Inhibitors of Shiga Toxin; actives 12% (n = 300,000); AID 2314, 2010; cell reporter, cycloheximide protein synthesis inhibition counterscreen; max response, %; in the data active means max response mostly above about 13%, no sharp cut-off; inactive means mostly below about 14%; further: read at 38.3 µM for the half of the compounds with a filed dose; 0% is about no effect
Numbers without * were called inactive; ? = inconclusive; / = no result given; [ ] = remark or other dose. This is one part of a sample in which hits are shown more often than they occur. Unless noted, the call rests on the fitted dose curve; in most records, active means well fitted curve in the direction sought with a large enough effect; inconclusive means small, poorly fitted or top-dose-only effect, or another doubt; inactive means no such curve, though single readings can be large; an effect the other way counts as inactive or inconclusive.

SMILES	Sm TGR block	Shiga toxin inh	Giardia FBPA inh	TbPYK inhibitor	LmPK inh	Cycloheximide cs
N/C(=N\N=C\c1cccc(O)c1)c1nonc1N	-6%	59*	-3%	?	11µM*	31*
CCCNc1nc(C)nc2c1cnn2CCc1ccccc1	6%	48	-17%	-4%	-2%	19*
COC(=O)CN1CC(=O)c2ccccc2S1(=O)=O	/	-9	25%	/	/	10
Cc1nc(Cl)sc1C(=O)Nc1ccc(C(C)(C)C)cc1	16%	91*	-15%	-4%	0%	50*
Cn1c(=O)c2sccc2n2c(CCC(=O)NCc3ccc(F)cc3)nnc12	5%	/	/	-3%	/	/
CSc1ccccc1NC(=O)c1cc(C)on1	-32%	99	-1%	-15%	0%	45
CC1Cc2cc(S(=O)(=O)NCc3ccccc3Cl)ccc2N1C(=O)C1CCC1 (stereo not drawn)	1%	/	/	-8%	/	/
COc1ccc(CN(C(=O)c2cc3ccccc3oc2=O)C2CCCCC2)cc1OC	-10%	65*	3%	2%	-1%	48*
CC1(C)CC(=O)C(N=Nc2ccc(C(F)(F)F)cc2[N+](=O)[O-])=C(O)C1	4µM*	-12	-23%	1%	4%	-1
CC(C)(C)c1ccc(C(=O)NC(=S)NCC2CCCO2)cc1 (stereo not drawn)	?	148*	1%	-4%	0%	17*
Cc1cccc(-n2ncc3c(NCc4cccs4)ncnc32)c1	12%	114*	-17%	3%	3%	23*
Clc1cccc(Cl)c1Cn1cnc(=NCc2ccco2)c2[nH]cnc21	-30%	38	3%	1%	2%	22*
O=c1c2cc(N3CCOCC3)ccc2[nH]c(=S)n1Cc1cccc(Cl)c1	11%	-11	-1%	-10%	-1%	-4
O=C(Nc1ccc(F)c(Cl)c1)Nc1c[nH]c(=O)[nH]c1=O	5%	/	/	-4%	/	/
COC(=O)c1[nH]c(C)c(/C(O)=C2\C(=O)C(=O)N(CCN(C)C)C2c2ccc(C)o2)c1C (stereo not drawn)	32µM*	-9	-15%	-4%	-8%	-7
Cc1ccc2c(Cl)c(C(=O)NCC3CCCO3)sc2c1 (stereo not drawn)	3%	77*	1%	-3%	1%	55*
COCCOC(=O)C1=C(C)N=C2SCCC(=O)N2C1c1ccc(OCc2ccccc2)c(OC)c1 (stereo not drawn)	-7%	/	/	2%	/	/
COc1cc(/C=C2/C(=N)N3N=C(CC(=O)N4CCOCC4)SC3=NC2=O)ccc1OCc1ccccc1F	1%	43	/	1%	2%	26*
CC(=O)c1ccc(OCc2cc(C(=O)N3CCOCC3)no2)cc1	0%	79*	-1%	2%	3%	43*
Cc1cc(C(F)(F)F)c(C#N)c(SCC(=O)Nc2nc3ccccc3s2)n1	-3%	163*	-2%	-2%	-5%	112*
Cc1cccc(OCc2nc(-c3ccc(Br)o3)no2)c1	-33%	92*	5%	-1%	16%	13
COc1ccc(/C=C/C(=O)NC(=S)NCC2CCCO2)cc1 (stereo not drawn)	-4%	53	-1%	-3%	3%	17
Cc1ccc2nc(NC(=O)c3ccccc3F)sc2c1	-1%	83*	0%	-2%	-7%	39*
Cc1ccccc1OCc1n[nH]c(=S)n1-c1cccc(Cl)c1	4%	-5	20%	?	-21%	-4
O=C(COC(=O)Cc1ccccc1F)NCCNC(=O)COC(=O)Cc1ccccc1F	-7%	/	/	-5%	/	/
SMILES	Sm TGR block	Shiga toxin inh	Giardia FBPA inh	TbPYK inhibitor	LmPK inh	Cycloheximide cs
CCOc1ccc(Nc2nc(N)c([N+](=O)[O-])c(NCc3ccccc3)n2)cc1	17%	34	-6%	-2%	2%	19*
CCN(CC)S(=O)(=O)c1cccc(NC(=O)CCNC(=O)c2ccc([N+](=O)[O-])cc2)c1	10%	48*	0%	-5%	1%	14*
O=C(O)c1ccccc1C(=O)Nc1ccccn1	1%	11	-3%	1%	1%	8
Cc1ccc(COc2coc(CO)cc2=O)cc1	-29%	37	3%	4%	1%	38*
COCCN1CCN(C(=O)c2cc(COc3ccc(F)c(F)c3)on2)CC1	-11%	26	/	4%	-3%	27*
NC(Cc1ccccc1)c1nc(-c2ccccc2)no1 (stereo not drawn)	3%	38*	-1%	-1%	-3%	30*
CCOc1cc(/C=C2\C(=O)ON=C2c2ccccc2)cc(Br)c1O	1.4µM*	-7	-17%	-19%	1%	4
Cc1ccc(/C=C/C(=O)Nc2nnc(SCc3ccc(C#N)cc3)s2)o1	-22%	-10	3%	-6%	-2%	-1
COc1ccc(C(=O)Nc2cc(C(=O)NCCc3ccccc3)ccc2Cl)cc1	-9%	35	1%	5%	4%	29*
Cn1cc(Br)c(C(=O)NC2CCCCCC2)n1	5%	56	/	-11%	-7%	17*
Cc1nc(-c2ccccc2)cs1	24%	-16	1%	-12%	6%	2
COc1ccc(S(=O)(=O)N(CCc2ccccc2)CC(=O)Nc2cc(C)ccc2C)cc1	10%	/	/	-7%	/	/
O=C(Cc1ccccc1)N/N=C/c1cccs1	14%	14	-5%	-5%	-1%	-4
Cc1occc1C(=O)N/N=C/c1ccccn1	0%	75*	0%	-12%	?	38*
O=C(CP(=O)(c1ccccc1)c1ccccc1)Nc1nc2ccccc2s1	-5%	2	1%	-3%	1%	2
Cc1ccc(S(=O)(=O)NNC(=O)C(O)(c2ccccc2)c2ccccc2)cc1	0%	-16	2%	-8%	-2%	0
Cc1cc(NC(=O)C2CCN(S(=O)(=O)c3cccc4nsnc34)CC2)ccc1Br	1%	/	/	-1%	/	/
COc1ccc2nc3oc(C(=O)Nc4ccc(OC)c(OC)c4)cc3cc2c1	4%	-1	0%	-26%	22µM*	-1
COC(=O)c1ccccc1NC(=O)c1cccc(NC(=O)c2ccc(Br)o2)c1C	6%	10	4%	4%	-5%	-2
Cc1ccccc1NC(=O)c1ccc(N(Cc2ccccc2)S(C)(=O)=O)cc1	-1%	/	/	2%	/	/
COc1ccc(NC(=O)CCCn2c(=O)c3sccc3n(Cc3ccccc3C)c2=O)cc1	-7%	-23	1%	4%	4%	-2
COCCn1c(=O)cnc2cnc(OC)nc21	/	/	-2%	/	/	/
Cc1ccc(CN2C(=O)SC(Nc3ccc(Cl)cc3)C2=O)cc1 (stereo not drawn)	5%	/	/	-9%	/	/
Cc1nnc(NC(=O)c2ccc3ccccc3c2)s1	8%	74*	/	0%	1%	31*
O=C(Cc1ccccc1)NCCc1csc2nc(-c3ccc(Cl)cc3)nn12	2%	/	/	0%	/	/
